Several values for one entry are separate records, joined by “and”; a condition that tells them apart may be missing. Identical values can stand only once. Inconclusive results are not listed. Activity calls are given as the source filed them. The call rests on the fitted dose curve; in most records, active means well fitted curve in the direction sought with a large enough effect; inconclusive means small, poorly fitted or top-dose-only effect, or another doubt; inactive means no such curve, though single readings can be large; an effect the other way counts as inactive or inconclusive.
Assay: Primary qHTS for inhibitors of nuclear receptor binding SET domain protein 2 (NSD2) in an isogenic RCH-ACV NSD2 p.E1099K mutant (9B) (AID 1645876)
Conditions: RCH-ACV NSD2 E1099K (9B) viability, CellTiter-Glo, 72 h; series mostly up to 44.9 µM; activity change, negative = viability loss: at the top concentration
Further: nearly all actives have a fitted effect of over 70% in size.
On the % scale 0 is the no-effect control and ±100 the full control effect; potency means the concentration at half of the fitted maximal effect.

SMILES	Potency	activity change, negative = viability loss	outcome
C[C@@H]1C[C@@H]([C@H](O)CC2CC(=O)NC(=O)C2)C(=O)[C@@H](C)C1	211 nM (active) and 296 nM (active)	–	–
Nc1ccc(Cl)cc1C(=O)c1ccccc1F	–	-14.5% (inactive)	–
O=C(CBr)Nc1ccc(Cl)cc1C(=O)c1ccccc1F	–	-10.3% (inactive)	–
CC[C@H](O)C(C[C@H](C)N(C)C)(c1ccccc1)c1ccccc1	–	5.77% [at 91.9 µM] (inactive)	–
Clc1ccc(CSC(Cn2ccnc2)c2ccc(Cl)cc2Cl)cc1 (stereo not given)	5.96 µM (active)	–	–
CN1C(=O)CN=C(c2ccccc2)c2cc(Cl)ccc21	–	–	inactive
Cc1ncc2n1-c1ccc(Cl)cc1C(c1ccccc1F)=NC2	23.7 µM (active)	–	–
CC(C)NCC(O)c1ccc(N)c(C#N)c1 (stereo not given)	–	8.48% (inactive)	–

Assay: Primary qHTS for inhibitors of nuclear receptor binding SET domain protein 2 (NSD2) in an RCH-ACV wild type WT cells (2C) (AID 1645877)
Conditions: RCH-ACV (leukaemia line) NSD2 WT (2C) viability, CellTiter-Glo, 72 h; series mostly up to 44.9 µM; activity change, negative = cell killing: at the top concentration

SMILES	Potency	activity change, negative = cell killing
C[C@@H]1C[C@@H]([C@H](O)CC2CC(=O)NC(=O)C2)C(=O)[C@@H](C)C1	188 nM (active) and 296 nM (active)	–
O=C(CBr)Nc1ccc(Cl)cc1C(=O)c1ccccc1F	–	-0.629% (inactive)
CC[C@H](O)C(C[C@H](C)N(C)C)(c1ccccc1)c1ccccc1	–	-7% [at 91.9 µM] (inactive)
Clc1ccc(CSC(Cn2ccnc2)c2ccc(Cl)cc2Cl)cc1 (stereo not given)	5.96 µM (active)	–
CN1C(=O)CN=C(c2ccccc2)c2cc(Cl)ccc21	–	-4.23% (inactive)
Cc1ncc2n1-c1ccc(Cl)cc1C(c1ccccc1F)=NC2	13.3 µM (active)	–
CC(C)NCC(O)c1ccc(N)c(C#N)c1 (stereo not given)	–	6.09% (inactive)

Source: PubChem BioAssay (NCATS)
